Active and inactive are the calls of the source.

The results in this text go back to PubChem BioAssay.

Assay [1] can be described thus: binders of probe aFSTL3 on microarray, primary screen, stem cell growth factor project, biochemical, small-molecule microarray, fluorescence 635/667 (AID 1064).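 Further: measures binding of the biotinylated anti-FSTL3 antibody to printed compounds.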 The settings on record: higher = more signal.
Assay [2] in a line: binders from COS7 lysate, DM2A8 probe, primary screen, torsin A project, cell lysate, small-molecule microarray, fluorescence 635/667 (AID 1065). As to conditions: higher = more signal, COS7 lysate expressing mutant human TOR1A.
Assay [3] is described as follows: binders of probe aFGF2 on microarray, primary screen, stem cell growth factor project, biochemical, small-molecule microarray, fluorescence 635/667 (AID 1067).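 Further: measures binding of biotinylated aFGF2 protein to printed compounds on slides; z-score merges feature fluorescence and signal-to-noise across triplicate slides.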 The settings on record: higher = more signal.
Assay [4] is described as follows: binders of probe aFGF10 on microarray, primary screen, stem cell growth factor project, biochemical, small-molecule microarray, fluorescence 635/667 (AID 1071).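 Further: score merges 667 nm spot intensity and signal to noise from triplicate slides.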 As to conditions: higher = more signal.
Assay [5] has as its target Neurogenic locus notch homolog protein 2 (Homo sapiens) (UniProt Q04721). The assay can be described thus: Notch2 binders on small-molecule microarrays, primary screen, biochemical, small-molecule microarray, 635 nm fluorescence, stem cell growth factors (AID 1073). The settings on record: Notch2 binding, higher = more signal.
Assay [6] deals with Pro-neuregulin-1, membrane-bound isoform (Homo sapiens) (UniProt Q02297). The assay can be described thus: NRG1 binders on small-molecule microarrays, primary screen, psychiatric disease protein project, biochemical, small-molecule microarray, fluorescence 635/667 (AID 1075).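 Further: score combines 667 nm spot fluorescence with signal to noise.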 As to conditions: NRG1 binding, 635 nm fluorescence, higher = more signal.
Assay [7] concerns Neuregulin-1 EGF-like domain. The assay can be described thus: binders of neuregulin-1 EGF-like domain, primary screen, biochemical, small-molecule microarray, 635 nm fluorescence (AID 1081).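 Further: binding of the protein to compounds printed on small-molecule microarray slides.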 The settings on record: small-molecule microarray binding, higher = more signal.
The nature of assay [8]: FRG1 promoter luciferase signal modulators, primary screen, FRG1 inhibition for FSHD, cell-based, C2C12 myotubes, firefly/Renilla luciferase, luminescence (AID 1084). The settings on record: higher = more signal, called active from +8 up or from −8 down.
A short description of assay [9]: binders of probe aFST on microarray, primary screen, stem cell growth factor project, biochemical, small-molecule microarray, fluorescence 635/667 (AID 1086).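 Further: score merges 667 nm fluorescence with signal-to-noise of each printed compound spot.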 As to conditions: higher = more signal.
Assay [10] in a line: binders of probe aHhip on microarray, primary screen, stem cell growth factor project, biochemical, small-molecule microarray, fluorescence 635/667 (AID 1087).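 Further: score merges spot fluorescence at 667nm with spot signal to noise ratio.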 The settings on record: higher = more signal.
For assay [11], the system named is PRMT1 (protein arginine N-methyltransferase 1). The assay can be described thus: PRMT1 binders on small-molecule microarrays, primary screen, biochemical, small-molecule microarray, 635 nm fluorescence (AID 1088).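 Further: binding of Prmt1 protein to compounds spotted on small-molecule microarray slides.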 As to conditions: small-molecule microarray binding, higher = more signal.
Assay [12] in a line: yeast growth modulation, basal conditions, primary screen, YJM789 clinical isolate, OD600, 24 h (AID 1089).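 Further: growth of clinical yeast isolate S. cerevisiae YJM 789 seeded 1000 cells per well; test concentration not given here.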 As to conditions: S. cerevisiae YJM789 growth, higher = more signal, called active from +8 up or from −8 down.
A short description of assay [13]: fission yeast growth modulation, primary screen, strain 972, OD600, 24 h, no modulator (AID 1090).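 Further: basal condition with compound alone and no growth modifier present; test concentration not given here.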 The settings on record: S. pombe 972 growth, higher = more signal, called active from +8 up or from −8 down.
A short description of assay [14]: S. cerevisiae growth modulation with rapamycin, primary screen, strain BY4716, OD600, 96 h (AID 1091). Further: test concentration not given here. As to conditions: higher = more signal, called active from +8 up or from −8 down.
In assay [15] the target is Torsin-1A-interacting protein 2 (Homo sapiens) (UniProt Q8NFQ8). Put plainly: LULL1 binders on small-molecule microarray, primary screen, cell lysate, human LULL1 lysate, 635/667 nm fluorescence (AID 1092).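 Further: probe is lysate of COS7 cells overexpressing human LULL1; score merges per-feature 667 nm fluorescence with signal-to-noise.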 The settings on record: hLULL1 lysate binding, 635 nm fluorescence, higher = more signal.
Assay [16] is described as follows: E. coli growth modulation, two-sided OD650, primary screen, E. coli filamentation project, strain DRC41, 24 h (AID 1093).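 Further: MC1000 strain lacking acrAB efflux and sulA so SOS filamentation is blocked; test concentration not given here.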 As to conditions: OD650, 24 h, higher = more signal, called active from +8 up or from −8 down.
A short description of assay [17]: small-molecule microarray binders of probe aLefty2, primary screen, biochemical, biotinylated probe, 635/667 nm fluorescence (AID 1094).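 Further: score merges spot fluorescence near 667 nm with spot signal-to-noise ratio.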 As to conditions: higher = more signal.
Assay [18] concerns Noggin (protein binding on small-molecule microarray). The assay can be described thus: Noggin binders on small-molecule microarray, primary screen, biochemical, 635/667 nm fluorescence (AID 1095).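 Further: score merges 667 nm feature fluorescence with signal to noise over triplicate slides.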 As to conditions: 635 nm fluorescence, higher = more signal.
The target of assay [19] is Neurogenic locus notch homolog protein 3 (Homo sapiens) (UniProt Q9UM47). The assay can be described thus: NOTCH3 binders on small-molecule microarray, primary screen, biochemical, 635/667 nm fluorescence (AID 1096). The settings on record: NOTCH3 binding, 635 nm fluorescence, higher = more signal.
A short description of assay [20]: small-molecule microarray binders of probe aEGFR, primary screen, biochemical, biotinylated probe, 635/667 nm fluorescence (AID 1097).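 Further: probe is a biotinylated anti-EGFR antibody binding compounds printed on slides; score combines fluorescence near 667 nm and signal to noise of each spot.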 As to conditions: higher = more signal.

Chain of Pro-neuregulin-1, membrane-bound isoform (Homo sapiens) (Q02297 whole entry, looked up, the tested form may be a part, canonical isoform): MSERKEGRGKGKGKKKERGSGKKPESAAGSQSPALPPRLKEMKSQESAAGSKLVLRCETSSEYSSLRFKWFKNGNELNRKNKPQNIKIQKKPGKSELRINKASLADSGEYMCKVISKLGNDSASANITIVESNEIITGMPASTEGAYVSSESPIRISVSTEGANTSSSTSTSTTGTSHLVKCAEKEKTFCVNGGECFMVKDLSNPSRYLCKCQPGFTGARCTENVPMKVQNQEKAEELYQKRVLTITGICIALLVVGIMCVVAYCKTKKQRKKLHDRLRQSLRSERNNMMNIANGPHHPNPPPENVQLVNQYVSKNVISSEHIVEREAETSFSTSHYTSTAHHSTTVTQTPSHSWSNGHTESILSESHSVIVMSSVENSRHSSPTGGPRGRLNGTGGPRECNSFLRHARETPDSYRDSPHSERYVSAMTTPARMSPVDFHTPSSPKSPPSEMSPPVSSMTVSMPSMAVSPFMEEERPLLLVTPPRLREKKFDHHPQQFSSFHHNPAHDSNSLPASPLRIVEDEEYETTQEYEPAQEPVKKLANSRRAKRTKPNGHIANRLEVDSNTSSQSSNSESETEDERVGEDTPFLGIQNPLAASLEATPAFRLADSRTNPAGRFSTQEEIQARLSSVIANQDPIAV
Chain of Neurogenic locus notch homolog protein 3 (Homo sapiens) (Q9UM47 whole entry, looked up): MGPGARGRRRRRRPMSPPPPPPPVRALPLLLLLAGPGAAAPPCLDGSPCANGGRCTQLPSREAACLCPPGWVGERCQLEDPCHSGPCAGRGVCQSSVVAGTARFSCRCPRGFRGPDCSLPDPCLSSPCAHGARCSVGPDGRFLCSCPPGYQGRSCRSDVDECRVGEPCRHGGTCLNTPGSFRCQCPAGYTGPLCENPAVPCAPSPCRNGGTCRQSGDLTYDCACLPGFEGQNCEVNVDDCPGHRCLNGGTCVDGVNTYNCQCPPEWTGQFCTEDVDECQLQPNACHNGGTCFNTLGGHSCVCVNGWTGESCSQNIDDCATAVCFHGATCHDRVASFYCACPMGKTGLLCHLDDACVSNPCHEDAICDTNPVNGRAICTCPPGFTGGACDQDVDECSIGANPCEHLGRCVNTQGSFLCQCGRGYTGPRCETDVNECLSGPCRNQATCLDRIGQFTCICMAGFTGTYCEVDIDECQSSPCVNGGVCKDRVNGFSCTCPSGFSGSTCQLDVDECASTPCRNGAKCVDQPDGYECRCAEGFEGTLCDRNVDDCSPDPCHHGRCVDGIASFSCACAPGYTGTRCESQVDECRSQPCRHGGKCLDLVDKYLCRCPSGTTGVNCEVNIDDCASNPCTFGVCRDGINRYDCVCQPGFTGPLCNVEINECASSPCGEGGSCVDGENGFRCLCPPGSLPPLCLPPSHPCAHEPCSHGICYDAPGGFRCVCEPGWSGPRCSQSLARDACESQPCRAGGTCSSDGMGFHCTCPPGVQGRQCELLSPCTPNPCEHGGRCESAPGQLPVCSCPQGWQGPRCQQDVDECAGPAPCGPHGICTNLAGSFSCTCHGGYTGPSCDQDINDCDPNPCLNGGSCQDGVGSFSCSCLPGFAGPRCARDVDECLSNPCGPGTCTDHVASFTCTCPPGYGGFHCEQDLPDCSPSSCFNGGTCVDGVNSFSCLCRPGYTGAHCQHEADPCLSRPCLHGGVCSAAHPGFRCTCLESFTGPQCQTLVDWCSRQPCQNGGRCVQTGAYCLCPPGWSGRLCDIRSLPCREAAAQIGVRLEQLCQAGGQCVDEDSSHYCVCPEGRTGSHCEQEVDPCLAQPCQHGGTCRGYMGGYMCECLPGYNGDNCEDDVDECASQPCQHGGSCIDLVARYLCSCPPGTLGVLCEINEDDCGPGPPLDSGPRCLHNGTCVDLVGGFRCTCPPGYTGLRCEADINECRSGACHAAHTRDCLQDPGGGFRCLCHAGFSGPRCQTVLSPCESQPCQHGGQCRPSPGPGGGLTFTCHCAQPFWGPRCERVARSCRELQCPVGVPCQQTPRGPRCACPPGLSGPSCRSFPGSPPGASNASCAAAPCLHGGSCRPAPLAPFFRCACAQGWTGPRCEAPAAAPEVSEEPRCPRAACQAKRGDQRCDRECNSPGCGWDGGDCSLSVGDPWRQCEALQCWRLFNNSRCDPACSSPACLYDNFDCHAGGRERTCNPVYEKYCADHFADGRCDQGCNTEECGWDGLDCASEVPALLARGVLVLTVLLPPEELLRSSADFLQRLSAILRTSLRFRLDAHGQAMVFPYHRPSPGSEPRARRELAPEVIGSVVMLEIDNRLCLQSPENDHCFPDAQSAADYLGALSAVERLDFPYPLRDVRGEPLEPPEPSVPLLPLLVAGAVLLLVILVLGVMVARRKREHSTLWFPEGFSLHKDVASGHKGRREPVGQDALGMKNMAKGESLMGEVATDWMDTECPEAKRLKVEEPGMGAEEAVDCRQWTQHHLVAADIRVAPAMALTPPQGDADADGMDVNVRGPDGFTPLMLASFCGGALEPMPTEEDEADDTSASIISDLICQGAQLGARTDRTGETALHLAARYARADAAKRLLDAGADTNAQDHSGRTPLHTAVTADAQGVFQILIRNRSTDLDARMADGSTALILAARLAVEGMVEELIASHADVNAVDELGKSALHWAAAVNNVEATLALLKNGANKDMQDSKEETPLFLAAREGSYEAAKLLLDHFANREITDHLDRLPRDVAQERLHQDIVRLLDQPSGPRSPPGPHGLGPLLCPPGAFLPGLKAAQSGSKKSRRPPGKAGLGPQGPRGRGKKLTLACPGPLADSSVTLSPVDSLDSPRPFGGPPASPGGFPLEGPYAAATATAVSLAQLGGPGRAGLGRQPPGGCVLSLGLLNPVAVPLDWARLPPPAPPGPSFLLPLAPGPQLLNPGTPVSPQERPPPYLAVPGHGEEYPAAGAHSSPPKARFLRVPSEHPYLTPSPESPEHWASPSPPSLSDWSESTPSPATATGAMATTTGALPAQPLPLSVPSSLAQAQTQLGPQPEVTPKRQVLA
Chain of Torsin-1A-interacting protein 2 (Homo sapiens) (Q8NFQ8 whole entry, looked up): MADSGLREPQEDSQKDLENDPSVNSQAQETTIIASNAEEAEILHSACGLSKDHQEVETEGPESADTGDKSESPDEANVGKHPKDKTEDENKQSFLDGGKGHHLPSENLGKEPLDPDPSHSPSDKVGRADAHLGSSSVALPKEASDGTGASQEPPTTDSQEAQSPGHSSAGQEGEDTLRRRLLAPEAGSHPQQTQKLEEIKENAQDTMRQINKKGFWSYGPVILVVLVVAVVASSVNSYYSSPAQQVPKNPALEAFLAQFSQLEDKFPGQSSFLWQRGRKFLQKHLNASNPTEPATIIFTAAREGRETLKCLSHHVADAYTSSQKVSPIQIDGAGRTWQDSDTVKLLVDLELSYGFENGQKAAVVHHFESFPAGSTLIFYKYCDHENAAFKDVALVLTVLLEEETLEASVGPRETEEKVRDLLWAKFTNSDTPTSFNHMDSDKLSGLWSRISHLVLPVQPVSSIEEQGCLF

Turning to `CC(C)C(CO)N1C(=O)[C@@H]2[C@H]3C(=O)OCC=C[C@H]3OC23C=CCN(CCN2CCOCC2)C(=O)[C@@H]13` (stereo not given in full), the composite z-score in [1] was -0.565; in [2] it was -1.13; in assay [3] it was -0.166; in [4] it was -0.351; in assay [5], -0.868; in assay [6], 0.0853. In addition, the composite z-score in [7] was -0.428; in assay [9] it was -0.525; in assay [10], -0.538; in assay [11] it was 0.598; in assay [15] it was 1.13; in assay [17] it was -0.25. Moreover, the figures for the composite z-score in [18], in assay [19] and in assay [20] were 0.521, 0.583 and -0.244, respectively. Also, the z-score in [8] is -0.0357 (inactive); in [12], 1.21 (inactive); in [13], 0.0729 (inactive); in assay [14], 0.759 (inactive); in assay [16], -0.455 (inactive).
As to `CC(C)CCC[C@@H](C)[C@H]1CC[C@@]2(C)C3=C(CC[C@]12C)[C@@]1(C)CC[C@H](OC(=O)C(C)(C)C)C(C)(C)C1CC3` (stereo not given in full), the composite z-score in assay [1] was -0.441; in assay [2], 0.39; in [3], -0.0609; in assay [4], 0.298; in assay [5], 0.575; in assay [6], -0.036. Further, the composite z-score in [7] was 0.307; in [9], 0.0166; in assay [10], -0.0296; in [11] it was 0.475; in assay [15], 0.0236; in [17], -0.212. In addition, the composite z-score in assay [18] was 0.57; in [19] it was 0.571; in [20], -0.0549. The z-score in assay [8] is -0.987 (inactive); in assay [12] it was -3.55 (inactive); in assay [13], -2.59 (inactive); in assay [14], -2.18 (inactive); in assay [16], 0.768 (inactive).
Take `NC(=O)[C@H]1[C@@H]2C(=O)O[C@@H](c3ccccc3)[C@@H](c3ccccc3)N2[C@@H](c2ccc(O)cc2)[C@]12C(=O)Nc1ccc(C#CC3(O)CCCCCC3)cc12`: the composite z-score is 0.0918 in assay [1]; 0.417 in assay [2]; -0.0454 in [3]; 0.607 in assay [4]; 1.35 in [5]; 1.5 in assay [6]. The composite z-score in assay [7] is 1.35; in [9] it was 0.617; in [10] it was 0.233; in assay [11] it was 1.53; in assay [15], 3.22; in assay [17], 0.0441. The composite z-score turned out to be 1.2 in assay [18], 1.03 in [19] and 0.0955 in [20]. Also, the z-score in [8] is -1.46 (inactive); in assay [12] it was 0.46 (inactive); in assay [13] it was -1.09 (inactive); in [14], 1.33 (inactive); in assay [16], 0.568 (inactive).
Take `CN(C)C(=O)[C@@]1(Cc2ccccc2N=[N+]=[N-])N=C(c2ccc(OCCCO)cc2)O[C@H]1c1ccccc1N=[N+]=[N-]`: the composite z-score in [1] worked out at 0.982; in [2] it was 1.2; in assay [3], 0.125; in assay [4], 0.765; in assay [5] it was 1.51; in assay [6] it was 1.46. For the same compound, the composite z-score turned out to be 0.73 in assay [7]; 1.53 in [9]; 0.28 in [10]; 1.56 in assay [11]; 2.87 in assay [15]; 0.505 in assay [17]. The composite z-score worked out at 0.126 in assay [18], 1.06 in [19] and 0.387 in [20]. Besides, the z-score in assay [8] was -0.325 (inactive); in assay [12] it was 0.506 (inactive); in assay [13] it was -2.68 (inactive); in assay [14], 3.01 (inactive); in [16], 0.239 (inactive).
In the case of `CC(C)C[C@H]1NC(=O)[C@H](C)NC(=O)[C@@]23C(=O)N[C@@H](Cc4ccccc4)C2[C@H](C)[C@@]2(C)O[C@H]2C3/C=C/C/C=C\CNC1=O` (stereo not given in full), the composite z-score in [1] was -0.021; in [2] it was 0.366; in assay [3] it was -0.104; in assay [4], -0.0496; in assay [5], -0.465; in assay [6], 0.0659. For the same compound, the composite z-score in assay [7] is 0.511; in [9] it was -0.521; in assay [10], -0.54; in assay [11], 0.653; in [15], 2.44; in assay [17], -0.27. The figures for the composite z-score in assay [18], in assay [19] and in assay [20] were -0.344, 0.0715 and -0.158, respectively. Moreover, the z-score is 0.171 (inactive) in assay [8]; -1.14 (inactive) in assay [12]; -1.25 (inactive) in assay [13]; -1.07 (inactive) in assay [14]; -0.847 (inactive) in assay [16].
